The list is not random: actives were taken first. Their share in the collection is about 11%.
BAZ2B block: inhibitors of human BAZ2B bromodomain. Q9UIF8. AID 504333. Potency, µM (highest dose often 114 µM), for the others: at the highest dose activity change, negative = inhibition, usual class: inhibitors. 4.4% of 360,000 active. AlphaScreen BAZ2B-H3K14Ac peptide displacement; further: on the % scale 0 is the no-effect control and ±100 the full control effect; nearly all actives have a fitted effect of over 60% in size
Target sequence (Q9UIF8 whole entry, looked up): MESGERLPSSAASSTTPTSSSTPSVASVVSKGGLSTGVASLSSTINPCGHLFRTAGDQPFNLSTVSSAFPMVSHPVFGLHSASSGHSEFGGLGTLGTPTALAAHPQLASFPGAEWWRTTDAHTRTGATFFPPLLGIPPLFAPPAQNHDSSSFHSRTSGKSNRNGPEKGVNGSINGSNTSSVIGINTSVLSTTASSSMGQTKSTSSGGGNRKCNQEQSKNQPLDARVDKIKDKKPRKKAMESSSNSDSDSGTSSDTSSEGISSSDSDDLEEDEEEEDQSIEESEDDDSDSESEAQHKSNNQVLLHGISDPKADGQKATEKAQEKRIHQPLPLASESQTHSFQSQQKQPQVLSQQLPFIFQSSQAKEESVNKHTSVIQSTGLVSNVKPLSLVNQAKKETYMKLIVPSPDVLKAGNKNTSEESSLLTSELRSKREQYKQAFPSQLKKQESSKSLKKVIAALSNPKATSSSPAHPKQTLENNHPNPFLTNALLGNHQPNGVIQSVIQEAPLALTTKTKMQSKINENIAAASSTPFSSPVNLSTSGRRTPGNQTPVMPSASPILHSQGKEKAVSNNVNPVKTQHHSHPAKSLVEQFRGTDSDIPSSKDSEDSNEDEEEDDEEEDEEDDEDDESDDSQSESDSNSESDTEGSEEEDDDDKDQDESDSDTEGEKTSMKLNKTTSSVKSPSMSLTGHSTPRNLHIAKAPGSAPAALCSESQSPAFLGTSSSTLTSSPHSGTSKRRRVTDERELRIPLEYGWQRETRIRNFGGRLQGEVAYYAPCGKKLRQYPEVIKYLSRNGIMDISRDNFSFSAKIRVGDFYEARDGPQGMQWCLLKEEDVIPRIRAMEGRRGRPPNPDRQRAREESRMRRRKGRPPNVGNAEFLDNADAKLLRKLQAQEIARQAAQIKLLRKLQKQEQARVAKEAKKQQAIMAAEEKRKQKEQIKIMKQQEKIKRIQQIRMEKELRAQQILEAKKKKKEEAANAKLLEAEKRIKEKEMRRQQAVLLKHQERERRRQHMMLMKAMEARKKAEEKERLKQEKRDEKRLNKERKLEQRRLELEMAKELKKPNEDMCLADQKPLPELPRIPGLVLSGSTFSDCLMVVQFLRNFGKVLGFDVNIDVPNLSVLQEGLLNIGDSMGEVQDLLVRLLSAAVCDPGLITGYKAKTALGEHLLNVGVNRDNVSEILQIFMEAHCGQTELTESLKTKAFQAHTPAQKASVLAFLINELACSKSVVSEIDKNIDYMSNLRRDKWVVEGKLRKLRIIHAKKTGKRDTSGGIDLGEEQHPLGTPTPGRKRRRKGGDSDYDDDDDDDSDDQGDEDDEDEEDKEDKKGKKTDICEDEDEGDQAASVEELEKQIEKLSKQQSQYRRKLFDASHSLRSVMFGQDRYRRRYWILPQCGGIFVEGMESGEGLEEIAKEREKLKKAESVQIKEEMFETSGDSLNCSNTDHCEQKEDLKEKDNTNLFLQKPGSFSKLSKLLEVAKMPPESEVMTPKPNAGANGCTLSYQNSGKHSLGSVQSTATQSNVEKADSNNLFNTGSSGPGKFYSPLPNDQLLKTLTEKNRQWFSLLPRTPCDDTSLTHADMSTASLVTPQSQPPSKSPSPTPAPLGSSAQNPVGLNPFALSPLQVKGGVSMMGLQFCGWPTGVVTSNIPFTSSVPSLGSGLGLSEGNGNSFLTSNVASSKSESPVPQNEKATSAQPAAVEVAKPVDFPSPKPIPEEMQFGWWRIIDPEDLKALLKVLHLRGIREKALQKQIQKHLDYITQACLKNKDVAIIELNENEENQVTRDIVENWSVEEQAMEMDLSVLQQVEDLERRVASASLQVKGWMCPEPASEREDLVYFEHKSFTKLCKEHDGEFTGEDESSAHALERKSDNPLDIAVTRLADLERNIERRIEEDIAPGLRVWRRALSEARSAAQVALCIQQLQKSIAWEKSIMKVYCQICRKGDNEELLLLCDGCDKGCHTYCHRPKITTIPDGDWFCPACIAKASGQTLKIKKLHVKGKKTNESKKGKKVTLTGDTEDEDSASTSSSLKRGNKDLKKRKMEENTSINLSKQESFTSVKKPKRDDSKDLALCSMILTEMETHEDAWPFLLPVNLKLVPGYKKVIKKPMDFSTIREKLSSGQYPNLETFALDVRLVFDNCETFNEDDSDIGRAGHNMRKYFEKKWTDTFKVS
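Compounds, titrated to a top concentration of 110 uM, were incubated 30 min at room temperature with preformed BAZ2B/acetyl-K14 H3 peptide complex (50 nM each). Proximity signal was measured by AlphaScreen after 20 min with beads.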
JMJD2A Tudor inh: inhibitors of human JMJD2A Tudor domain. AID 504339. Potency, µM (series often up to 114 µM), without a hit: at the highest dose activity change, negative = inhibition, most hits filed as inhibitors. O75164. 4.4% of 390,000 active. AlphaScreen JMJD2A-Tudor / H3K4me3 peptide binding; further: on the % scale 0 is the no-effect control and ±100 the full control effect; nearly all actives have a fitted effect of over 50% in size
L3MBTL1 inh: L3MBTL1 (human) inhibition | Q9Y468 | AlphaScreen L3MBTL1–H3K9me1 peptide binding | Potency, µM (top dose mostly 57.1 µM), for inactives: at the top dose activity, negative = inhibition, actives largely listed as inhibitors | 0.66% of 230,000 active; further: on the % scale 0 is the no-effect control and ±100 the full control effect; nearly all actives have a fitted effect of over 60% in size
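AlphaScreen assay: L3MBTL1 (50 nM final) was preincubated 30 min at room temperature with biotinylated H3(1-15)K9me1 peptide (75 nM final), then 30 min with library compounds; streptavidin donor and nickel chelate acceptor beads (10 ug/mL final) added, 30 min dark.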
G9a inh: blocks human histone lysine methyltransferase G9a | Q96KQ7 | G9a H3K9 monomethylation, AlphaScreen, 2 h | Potency, µM (titrated, usually from 102 µM), for the others: top-dose activity, negative = inhibition, most hits filed as inhibitors | 8.8% of 350,000 active | AID 504332; further: on the % scale 0 is the no-effect control and ±100 the full control effect; nearly all actives have a fitted effect of over 75% in size
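Compounds were preincubated with 20 nM G9a for 15 min, after which biotinylated H3K9 peptide (500 nM) and SAM (20 uM) started a 2 h room-temperature reaction. Monomethylated product was quantified by antibody-based AlphaScreen chemiluminescence.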
HP1b chromo inh: blocks HP1-beta chromodomain binding to methylated histone tails; P83916; AlphaScreen HP1-beta / biotin-H3K9me3 peptide binding; Potency, µM (doses to about 114 µM), for inactives: top-dose activity change, negative = inhibition, most hits filed as inhibitors; 0.56% of 390,000 active; AID 540317; further: nearly all actives have a fitted effect of over 70% in size
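AlphaScreen: HP1-beta (50 nM) preformed 30 min with biotin-H3(1-18)K9me3 peptide (50 nM) in PBS pH 7.4, 0.01% Tween-20. Compound added for 30 min at RT, then streptavidin donor/nickel chelate acceptor beads (10 ug/mL) for 30 min.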
Active calls of the source: *; [ ] = dose if it differs, or a comment. The call rests on the fitted dose curve; in most records, active means well fitted inhibition curve with a large enough effect; inconclusive means small, poorly fitted or top-dose-only effect; inactive means no such curve, though single readings can be large or run the other way. Potency means the concentration at half of the fitted maximal effect.

For COc1ccc(CN2CCN(Cc3ccccc3F)CC2)cc1 the results were BAZ2B block 18µM*, JMJD2A Tudor inh 3.2µM*, G9a inh 4µM* and HP1b chromo inh 18µM*.
`Cc1cc(C)cc(N2C(=O)NC(=O)/C(=C/c3cccn3-c3ccc(Cl)cc3)C2=O)c1` gave BAZ2B block -10%, JMJD2A Tudor inh -3%, L3MBTL1 inh -8%, G9a inh 32µM* and HP1b chromo inh 41%.
Screening C=CCn1c(O)c(C(C)=NCCN2CCCCC2)c(=O)[nH]c1=O returned BAZ2B block 13%, JMJD2A Tudor inh -19%, G9a inh inconclusive and HP1b chromo inh 26%.
For Cn1c(O)c(C=NCCCN2CCCC2=O)c(=O)n(C)c1=O the results were BAZ2B block 5%, JMJD2A Tudor inh -8%, L3MBTL1 inh 2%, G9a inh 1% and HP1b chromo inh 1%.
For O=S(=O)(c1ccccc1)N1CCCCC1c1cccnc1 (stereo unspecified) the results were BAZ2B block -24%, JMJD2A Tudor inh -10%, L3MBTL1 inh -1%, G9a inh 4%[12.7 µM] and HP1b chromo inh 8%.
Screening Cc1oc(-c2ccccc2Cl)nc1CN1C(=O)CN=C(c2ccccc2)c2cc(Cl)ccc21 returned BAZ2B block -5%, JMJD2A Tudor inh -10%, G9a inh -34%[59 µM] and HP1b chromo inh 34%.
`Cc1ccc(OCC(=O)N2CCN(CCc3ccncc3)CC2)cc1C` gave BAZ2B block -13%, JMJD2A Tudor inh 6%, G9a inh -5%[59 µM] and HP1b chromo inh 32%.
CCc1ccc(CN2CCN(C(=O)Cc3ccccc3)CC2)cc1 was read as BAZ2B block 25µM*, JMJD2A Tudor inh 20µM*, L3MBTL1 inh -5%, G9a inh 22µM* and HP1b chromo inh 28µM*.
CCC1C2CC3C4N(C)c5ccccc5[C@]45CC(C2C5O)N3C1O (stereo partly specified) was read as G9a inh -3%[2.33 µM].
For CN1C(=O)N(C)C(=O)C2(Cc3cc(NC(=O)c4ccccc4Cl)ccc3N3CCCC32)C1=O (stereo unspecified) the results were BAZ2B block -11%, JMJD2A Tudor inh inconclusive and HP1b chromo inh 41%.
CCOC(=O)Cn1c(C)[n+](C)c2cc(Cl)c(Cl)cc21 was read as BAZ2B block -1%, JMJD2A Tudor inh 28µM*, L3MBTL1 inh -9%, G9a inh 45µM* and HP1b chromo inh 2%.
COC1CCCCC1NCCc1ccccc1 (stereo unspecified) was read as BAZ2B block -30%, JMJD2A Tudor inh inconclusive, L3MBTL1 inh -6%, G9a inh inconclusive and HP1b chromo inh inconclusive.
`COc1ccc2nc(NC(=O)c3nc(S(=O)(=O)Cc4cccc(C)c4)ncc3Cl)sc2c1` gave BAZ2B block -16%, JMJD2A Tudor inh -17%, G9a inh -5%[59 µM] and HP1b chromo inh 41%.
For COc1ccc(OCc2n[nH]c(=S)n2Cc2ccco2)cc1 the results were BAZ2B block inconclusive, JMJD2A Tudor inh inconclusive, G9a inh 2.8µM* and HP1b chromo inh inconclusive.
For O=C(O)c1ccccc1NS(=O)(=O)c1cccc(N=Nc2c(O)[nH]c(=S)[nH]c2=O)c1 the results were BAZ2B block -12%, JMJD2A Tudor inh -17%, L3MBTL1 inh 0%, G9a inh 50µM* and HP1b chromo inh -18%.
Screening Cc1ccc(-n2ncc(C(=O)N3CCN(c4ccc(Cl)cc4)CC3)c2C2CCN(C(=O)OC(C)(C)C)CC2)c(C)c1 returned BAZ2B block -22%[57.1 µM], JMJD2A Tudor inh inconclusive, G9a inh inconclusive and HP1b chromo inh -3%.
`CC(C)n1c(/C=C/[C@H](O)C[C@H](O)CC(=O)O)c(-c2ccc(F)cc2)c2ccccc21` gave BAZ2B block -3%, JMJD2A Tudor inh -25%, L3MBTL1 inh 7% and G9a inh inconclusive.
`CN1CCN2c3ccc(N)cc3CC3(C(=O)NC(=O)NC3=O)C2C1` (stereo unspecified) gave BAZ2B block 7.9µM*, JMJD2A Tudor inh 89µM*, G9a inh 18µM* and HP1b chromo inh -12%.
For NC(=O)OCCCc1ccccc1 the results were JMJD2A Tudor inh -17%, G9a inh 11%[59 µM] and HP1b chromo inh 14%.
`C[n+]1c(-c2ccccc2)cc(CCCCc2cc(-c3ccccc3)[n+](C)c(-c3ccccc3)c2)cc1-c1ccccc1` gave BAZ2B block inconclusive, JMJD2A Tudor inh inconclusive, L3MBTL1 inh 1%, G9a inh 40µM* and HP1b chromo inh -19%.
`Cc1ccc(-n2c(O)c(/C=N/NC(=O)c3ccncc3)c(=O)[nH]c2=O)cc1` gave BAZ2B block 50µM*, JMJD2A Tudor inh inconclusive, L3MBTL1 inh -5%, G9a inh inconclusive and HP1b chromo inh 37%.
`O=c1[nH]c2ccccc2n1C1CCN(CCCC(c2ccc(F)cc2)c2ccc(F)cc2)CC1` gave BAZ2B block inconclusive, JMJD2A Tudor inh 40µM*, L3MBTL1 inh -19%, G9a inh 26%[12.7 µM] and HP1b chromo inh inconclusive.
Screening Cc1c(C=C2C(=O)NC(=O)NC2=O)c(=O)n(-c2ccccc2)n1C returned BAZ2B block -14%, JMJD2A Tudor inh inconclusive, L3MBTL1 inh 12%, G9a inh inconclusive and HP1b chromo inh 18%.
Cc1[nH]c2ccc(OCc3ccccc3)cc2c1CCN was read as BAZ2B block inconclusive, JMJD2A Tudor inh inconclusive, L3MBTL1 inh -30%, G9a inh 50µM* and HP1b chromo inh inconclusive.
`COc1ccc(C(=O)CN2CCOCC2)cc1F` gave BAZ2B block -12%, JMJD2A Tudor inh -31%, L3MBTL1 inh 12%, G9a inh 28µM* and HP1b chromo inh 34%.
`O=C(/C=C/c1ccc2c(c1)OCO2)c1c(O)n(CCC2=CCCCC2)c(=O)[nH]c1=O` gave BAZ2B block 9%, JMJD2A Tudor inh -11%, L3MBTL1 inh 0%, G9a inh 11µM* and HP1b chromo inh 14%.
For COc1ccc(NC(=O)N2CC[C@@]3(CCCN(C(=O)Oc4ccccc4)C3)C2)cc1 the results were G9a inh 5%[12.7 µM].
`COc1cc(C)c(CN2CCN(c3ccccc3)CC2)cc1C` gave BAZ2B block inconclusive, JMJD2A Tudor inh 3.2µM*, L3MBTL1 inh -14%, G9a inh inconclusive and HP1b chromo inh -58%.
For c1cncc(C2CCCCN2Cc2ccc3c(c2)OCO3)c1 (stereo unspecified) the results were BAZ2B block inconclusive, JMJD2A Tudor inh -33%, L3MBTL1 inh -2%, G9a inh 79µM* and HP1b chromo inh 1%.
COc1ccc(/C=C/C(=O)NC(=S)N2C[C@H]3C[C@H](C2)c2cccc(=O)n2C3)cc1 was read as BAZ2B block -1%, JMJD2A Tudor inh -17%, L3MBTL1 inh 10%, G9a inh inconclusive and HP1b chromo inh 21%.
For CCC1(C)CC(=O)NC(=O)C1 the results were G9a inh 35%[21.5 µM].
For CC1CCN(C(CC(=O)c2ccccc2)C(=O)c2ccccc2)CC1 (stereo unspecified) the results were JMJD2A Tudor inh 20µM* and HP1b chromo inh inconclusive.
